Here are results for 40 compounds from PubChem BioAssay (NCATS).

Results filed as inconclusive are left out. Values without a mark were called inactive. Calls of active or inactive are those of the source. Calls follow the shape of the dose curve; as a rule, active = well fitted inhibition curve with a large enough effect; inconclusive = small, poorly fitted or top-dose-only effect; inactive = no such curve, though single readings can be large or run the other way.
% is scaled to controls: 0 for no effect and ±100 for the full control effect; potency is read from the fitted curve at half-maximal effect.

This assay concerns Zika virus NS2B-NS3 protease (linked construct). Nature of the assay: Primary screen NINDS Rhodamine qHTS for Zika virus inhibitors (AID 1347160). Also: nearly all actives have a fitted effect of over 55% in size. Conditions: purified NS2B-NS3 protease, Rhodamine110 substrate fluorescence; series mostly up to 57.1 µM; activity change, negative = inhibition: at the top concentration. From the text:
Avindra Nath, Ph.D., National Institute of Neurological Disorders and Stroke (NINDS), Bethesda, MD
Radhakrishnan Padmanabhan, Ph.D., Georgetown University (GU), Washington D.C.
Zika Virus causes congenital defects, including microcephaly and is associated with Guillain-Barre syndrome, eningoencephalitis and myelitis in infected adult. […] Using a target-based approach, we hope to establish a screening paradigm to uncover novel, cell-active NS2B-NS3 protease (Zika Virus) specific inhibitors from NCATS' collection of small molecules using qHTS.
Four assay panel was created to identify potential Zika Virus inhibitors. Namely, (1) GU unlinked NS2B-NS3 AMC tagged protease qHTS, (2) GU unlinked NS2B-NS3 Rhodamine tagged protease qHTS, (3) NINDS linked NS2B-NS3 AMC tagged protease qHTS, (4) NINDS linked NS2B-NS3 Rhodamine tagged protease qHTS. Active compounds were re-acquired and re-screened to confirm inhibition. Inhibitors were further screened against various confirmatory and counterscreens in dose response format.
Early Translation Branch (ETB)
National Center for Advancing Translational Sciences (NCATS), Rockville, MD
National Institute of Health (NIH), Bethesda, Maryland
For the linked assay, Nath lab (NINDS) provided the purified linked NS2B-NS3 protease which is consists of hydrophilic domain of NS2B linked to the NS3 protease domain by a flexible (-[…]-) linker. Control compound aprotinin is obtained from Thermo Scientific (#78432; Waltham, Massachusetts). Rhodamine110 substrate ([N-Cbz]-Nle-Lys-Arg-Arg-Rhod110-Arg-Arg-Lys-Nle-[N-Cbz]) was purchased from either Genscript or Bachem.
1536-well Protease (Rhodamine110 Substrate) Assay:
Briefly, 3 microL of enzyme (25 nM final concentration), in assay buffer (10 mM Tris-HCl pH 8.0 with 0.01% Tween 20) were dispensed into a 1,536-well solid-bottom black plate (Greiner Bio One, Monroe, NC). Twenty-three nL of compounds (final concentration range 7.28 nM to 114 microM) or control Aprotinin (final concentration range 3.47 nM to 114 microM) were transferred via Wako Pin-tool (Wako Automation, Richmond, VA). Samples were incubated (room temperature, protected from light) for 15 minutes followed by a 1 microL Rhodamine110 substrate addition (1.5 microM final concentration). Plates were then immediately read on a ViewLux High-throughput CCD imager (PerkinElmer, Waltham, MA) equipped with FITC fluorescence optics (480(20) nm excitation, 540(25) nm emission), then incubated (room temperature, protected from light) for 15 minutes (~15% conversion). The change in fluorescence intensity over the 15-minute reaction period was normalized against no-inhibitor and no-enzyme controls and the resulting percent inhibition data were fitted to a 4-parameter Hill equation. Aprotinin was used as intraplate control.
A general note: In qHTS, concentration-response curves come from the screen itself.
Consider `O=C(Nc1ncc(-c2cc(C(F)F)nn2-c2c(Cl)cccc2Cl)s1)C1CC1`, for which the “activity change, negative = inhibition” value was 19.8%.
For `O=C(CCCCCCNC(=O)c1cnc(N(c2ccccc2)c2ccccc2)nc1)NO`, the result was inactive.
Take `CN(C)CC(C)(C)CNc1nn2c(-c3ccccc3)nnc2cc1C1CCC1`: the “activity change, negative = inhibition” value was 16.9%.
Regarding `CCc1cc2c(cc1N1CCC(N3CCOCC3)CC1)C(C)(C)c1[nH]c3cc(C#N)ccc3c1C2=O`, the “activity change, negative = inhibition” value is 37.8% [at 33.1 µM].
Still for that read-out and setting: for `CCN(CC)CCNC(=O)c1ccc2nc(-c3ccccc3)c(-c3ccc(CN4CCC(n5c(=O)[nH]c6ccccc65)CC4)cc3)nc2c1` the value was 242%.
As to `Cc1coc2c1C(=O)C(=O)c1c-2ccc2c1CCCC2(C)C`, the Potency was 14.1 µM (active).
In the case of `Cc1c(CN2CCN(S(C)(=O)=O)CC2)sc2c(N3CCOCC3)nc(-c3cnc(N)nc3)nc12`, the “activity change, negative = inhibition” value is 8.73%.
Still for that read-out and setting: for `Nc1cc(C(F)(F)F)c(-c2cc(N3CCOCC3)nc(N3CCOCC3)n2)cn1` the value was 12.2%; for `CCCCCN(CCC12CC3CC(CC(C3)C1)C2)C(=O)NCCCc1ccncc1`, 10%; for `COc1ccc(-c2cc3c(C)nc(N)nc3n(C3CCC(OCCO)CC3)c2=O)cn1` (stereo not given), 8.01%.
On the same count and under the same terms, for `CCCCOc1c(C(=O)c2c(F)cc(C)cc2F)cnc2n[nH]cc12` the value was 1.56%.
The same measure, in the same setting: with `COC(=O)c1ccc2c(C(=Nc3ccc(N(C)C(=O)CN4CCN(C)CC4)cc3)c3ccccc3)c(O)[nH]c2c1` the figure was -9.33%; with `COc1cc2c(Oc3ccc(NC(=O)C4(C(=O)Nc5ccc(F)cc5)CC4)cc3F)ccnc2cc1OCCCN1CCOCC1`, 131%.
As for `CCc1c2c(nc3ccc(O)cc13)-c1cc3c(c(=O)n1C2)COC(=O)[C@]3(O)CC`, the Potency was 10 µM (active).
Regarding `COc1cc(C(=O)N2CCC(N3CCN(C)CC3)CC2)ccc1Nc1ncc2c(n1)N(C)c1ccccc1C(=O)N2C`, the “activity change, negative = inhibition” value was 11.9%.
On the same count and under the same terms, for `Nc1ncnc2c1c(-c1cnc3[nH]ccc3c1)nn2C1CCCC1` the value was -6.05%.
For `CC[C@@]1(O)C(=O)OCc2c1cc1n(c2=O)Cc2cc3cc(O)ccc3nc2-1`, the Potency was 20 µM (active).
For `c1nc2nc(Nc3ccc(N4CCOCC4)cc3)nc(NC3CCCCC3)c2[nH]1`, the “activity change, negative = inhibition” value was 34.9% [at 33.1 µM].
Consider `Clc1cccc(-c2nnnn2Cc2cccnc2)c1Cl`, for which the “activity change, negative = inhibition” value was -24.2%.
Same read-out and setting: with `CNC(=O)c1ccccc1Nc1nc(Nc2ccc(N3CCOCC3)cc2OC)ncc1Cl` the figure was 93.8%; with `Clc1cccc(-n2nnnc2NCc2ccccc2Oc2ccccn2)c1Cl`, 23.1%.
Still for that read-out and setting: with `O=c1c2ccccc2nc2n1CCc1c-2[nH]c2ccccc12` the figure was 7.86%.
For `COc1ccc(C(=O)CC2(O)C(=O)Nc3c(Cl)ccc(Cl)c32)cc1` (stereo not given), the compound was classed as inactive.
Regarding `Nc1ncnc2c1c(-c1cccc(OCc3ccccc3)c1)cn2C1CC(CN2CCCC2)C1` (stereo not given), the “activity change, negative = inhibition” value was 276%.
In the case of `Cc1cc(N2CCOCC2)cc2[nH]c(-c3c(NC[C@@H](O)c4cccc(Cl)c4)cc[nH]c3=O)nc12`, the compound was called inactive.
On the same count and under the same terms, with `CC(=O)Nc1sc2c(c1-c1nc3ccccc3s1)CNC2` the entry was “inactive”; with `COC(=O)Nc1ccc(-c2nc(N3CCOCC3)c3cnn(C4CCN(Cc5cccnc5)CC4)c3n2)cc1`, “inactive”.
Regarding `CC(=O)c1c(C)c2cnc(Nc3ccc(N4CCNCC4)cn3)nc2n(C2CCCC2)c1=O`, the activity change, negative = inhibition was 8.21% [at 4.91 µM].
Consider `CC(C)CC(=O)Nc1n[nH]c2c1CN(C(=O)C1CCN(C)CC1)C2(C)C`, for which the outcome was inactive.
Consider `CS(=O)(=O)N1CCN(Cc2cc3nc(-c4cccc5[nH]ncc45)nc(N4CCOCC4)c3s2)CC1`, for which the “activity change, negative = inhibition” value is -18.8%.
For `CC[C@@H]1C(=O)N(C)c2cnc(Nc3ccc(C(=O)NC4CCC(N5CCN(CC6CC6)CC5)CC4)cc3OC)nc2N1C(C)C` (stereo not given in full), the Potency entry was “inactive”.
On the same count and under the same terms, with `C[C@@H](Oc1cc(-c2cnn(C3CCNCC3)c2)cnc1N)c1c(Cl)ccc(F)c1Cl` the entry was “inactive”.
`CC(C)Nc1cc(C(F)(F)F)cc2nc(NC(=O)c3cccnc3)nn12`: the “activity change, negative = inhibition” value is 17.7%.
Still for that read-out and setting: with `O=C(O)CCCc1c[nH]c2ccccc12` the figure was 28.2%.
Turning to `COc1cc2c(Oc3ccc4[nH]c(C)cc4c3F)ncnc2cc1OCCCN1CCCC1`, the “activity change, negative = inhibition” value was 322%.
The same measure, in the same setting: with `CC(=O)Nc1nc(C)c(-c2ccc(Cl)c(S(=O)(=O)NCCO)c2)s1` the figure was 13.1%.
Take `Nc1nc(NCCNc2ncc(-n3ccnc3)c(-c3ccc(Cl)cc3Cl)n2)ccc1[N+](=O)[O-]`: the result was inactive.
With `CN1CCN(Cc2ccc(NC(=O)Nc3ccc(Oc4cc(NC(=O)C5CC5)ncn4)cc3)cc2C(F)(F)F)CC1`, the “activity change, negative = inhibition” value was 347%.
For the compound `CC(C)c1noc(N2CCC(COc3ccc(-c4ccc(S(C)(=O)=O)cc4)nc3)CC2)n1`, the “activity change, negative = inhibition” value is 9.43%.
Consider `C=CC(=O)N1CCC[C@@H](n2nc(-c3ccc(Oc4ccccc4)cc3)c3c(N)ncnc32)C1`, for which the “activity change, negative = inhibition” value is 13.7%.
